Here are results for 26 compounds from the supplement of paper PMC7366291.

Common to all, as to details: 25 µM; exposure: 24-48 hpf
Assay [1] concerns Danio rerio Tg(wt1b:EGFP) embryo, pronephros. In words: glomerular separation, fold change vs DMSO control; higher = glomeruli further apart (abnormal). The gist of the method: (§1)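 In HEPES-buffered E3 with 0.003% PTU and 0.5% DMSO, dechorionated Tg(wt1b:EGFP) zebrafish embryos were exposed to 25 μM compound from 24 to 48 hpf at 28.5°C. Pronephroi were then imaged dorsally at 470 nm in 10 z-slices, in 96-well plates filled with agarose. On maximum projections, a Fiji macro turned 16 manually placed reference points into distances and angles, and values more than 2 SD from the feature mean were excluded. Features are fold changes relative to the mean of DMSO-treated embryos from the same day.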

Assay [2] has the same test system. The assay is described as follows: glomerular width (mean of left and right), fold change vs DMSO control; higher = wider glomerulus. The gist of the method:
as §1

The test system is the same in assay [3]. The assay is described as follows: fraction of imaged embryos annotated as normal kidney; higher = less nephrotoxic; extreme values may be limits of the assay. The gist of the method:
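The read-out is the proportion of embryos in each treatment manually annotated as normal-kidney. Exposure ran from 24 to 48 hpf at 28.5°C in 12-well plates, using dechorionated Tg(wt1b:EGFP) zebrafish embryos in 5 mM HEPES-buffered E3 with 0.003% PTU, 0.5% DMSO and 25 μM compound. For imaging, larvae were anaesthetised with tricaine, positioned dorsally in agarose-filled 96-well plates and captured by widefield fluorescence (470 nm, 10 z-slices), with scoring done on maximum projections.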

The test system is the same in assay [4]. In words: pronephric angle neck segment to proximal convoluted tubule (mean of left and right), fold change vs DMSO control; higher = larger pronephric angle. The gist of the method: as §1

Where a name gives a salt, the structure may show the parent alone. ± gives the standard deviation or the standard deviation of the averaged measurements.

For `C[C@@H]1C[C@@H]([C@H](O)CC2CC(=O)NC(=O)C2)C(=O)[C@@H](C)C1` [Cycloheximide], in assay [1], the glomerular separation was 0.972 ± 0.45. The glomerular width in assay [2] was determined as 0.604 ± 0.14. In addition, the “fraction of imaged embryos annotated as normal kidney” value (“fraction of imaged embryos annotated” for short) in assay [3] amounted to 0.2. The “pronephric angle neck segment” value in assay [4] was determined as 1.73 ± 0.19.
`C[C@]12Cc3c[nH]nc3C[C@@H]1CC[C@@H]1[C@@H]2CC[C@@]2(C)[C@H]1CC[C@]2(C)O` [Stanozolol] registered a glomerular separation in assay [1] of 1.31 ± 0.44. Moreover, the glomerular width in assay [2] came out at 1.03 ± 0.076. Besides, the “fraction of imaged embryos annotated” value in assay [3] turned out to be 0.75. Further, the “pronephric angle neck segment” value in assay [4] was 1.01 ± 0.085.
Take `CCC1(c2cccc(O)c2)CCCCN(C)C1` (centres undefined) [Meptazinol hydrochloride]: the glomerular separation in assay [1] amounted to 1.01 ± 0.35. Also, the glomerular width in assay [2] turned out to be 0.967 ± 0.024. The “fraction of imaged embryos annotated” value in assay [3] came to 0.917. The “pronephric angle neck segment” value in assay [4] stood at 0.984 ± 0.06.
In turn, `CN1[C@@H]2C[C@@H](OC(=O)[C@H](CO)c3ccccc3)C[C@H]1[C@@H]1O[C@@H]12` [Scopolamine hydrochloride] registered a glomerular separation in assay [1] of 0.986 ± 0.42. In assay [2], this compound came in with a glomerular width of 1.09 ± 0.054. In addition, in assay [3], the “fraction of imaged embryos annotated” value is 0.833. Further, in assay [4], the “pronephric angle neck segment” value amounted to 0.984 ± 0.036.
In assay [1], `NC(=O)OCCCc1ccccc1` [Phenprobamate] showed a glomerular separation of 0.999 ± 0.4. In assay [2], this compound gave a glomerular width of 1.03 ± 0.022. Moreover, the “fraction of imaged embryos annotated” value in assay [3] stood at 0.75. Besides, the “pronephric angle neck segment” value in assay [4] was found to be 1.01 ± 0.05.
On to `O=[N+]([O-])O[C@@H]1CO[C@H]2[C@@H]1OC[C@@H]2O` [Isosorbide mononitrate], for which, in assay [1], the glomerular separation stood at 0.951 ± 0.48. Further, the glomerular width in assay [2] is 1.04 ± 0.019. Further, the “fraction of imaged embryos annotated” value in assay [3] was found to be 0.833. Further, the “pronephric angle neck segment” value in assay [4] stood at 0.986 ± 0.021.
In assay [1], `CCC(=O)O[C@@](Cc1ccccc1)(c1ccccc1)[C@@H](C)CN(C)C` [Levopropoxyphene napsylate] registered a glomerular separation of 1.29 ± 0.53. The glomerular width in assay [2] amounted to 1.05 ± 0.037. Besides, in assay [3], the “fraction of imaged embryos annotated” value was found to be 0.909. Besides, in assay [4], the “pronephric angle neck segment” value stood at 0.996 ± 0.044.
Consider `CC(C)c1c(CN(C)C(C)Cc2ccccc2)n(C)n(-c2ccccc2)c1=O` (centres undefined) [Famprofazone], for which the glomerular separation in assay [1] came out at 0.985 ± 0.39. Besides, the glomerular width in assay [2] was 0.985 ± 0.031. Also, the “fraction of imaged embryos annotated” value in assay [3] was determined as 0.917. Also, in assay [4], the “pronephric angle neck segment” value is 1.084 ± 0.0087.
On to `C[C@]12CCC(=O)C=C1CC[C@@H]1[C@@H]2C(=O)C[C@]2(C)C(=O)CC[C@@H]12` [Adrenosterone], for which the glomerular separation in assay [1] came to 0.651 ± 0.16. In assay [2], this compound yielded a glomerular width of 1.005 ± 0.0024. The “fraction of imaged embryos annotated” value in assay [3] amounted to 1. For the same compound, the “pronephric angle neck segment” value in assay [4] is 0.958 ± 0.021.
As to `CCC(=O)O[C@H]1CC[C@H]2[C@@H]3CCC4=CC(=O)CC[C@]4(C)[C@H]3CC[C@]12C` [Testosterone propionate], the glomerular separation in assay [1] came to 1.12 ± 0.46. The glomerular width in assay [2] turned out to be 1.03 ± 0.035. Also, the “fraction of imaged embryos annotated” value in assay [3] amounted to 0.75. In addition, in assay [4], the “pronephric angle neck segment” value is 0.9686 ± 0.0074.
With `CCC1=C[C@H]2CN3CCc4c([nH]c5ccccc45)[C@](C(=O)OC)(C2)[C@H]13` [Catharanthine], in assay [1], the glomerular separation was 0.982 ± 0.32. This compound also had a glomerular width in assay [2] of 1.07 ± 0.1. Moreover, the “fraction of imaged embryos annotated” value in assay [3] was determined as 0.833. In addition, the “pronephric angle neck segment” value in assay [4] amounted to 1 ± 0.032.
For `NCCCNCCSP(=O)(O)O` [Amifostine] the same measures were 0.91 ± 0.29, 1.04 ± 0.037, 0.833 and 1.02 ± 0.074.
Take `NCC1(CC(=O)O)CCCCC1` [Gabapentin]: the glomerular separation in assay [1] was 0.802 ± 0.29. This compound returned a glomerular width in assay [2] of 0.9761 ± 0.0014. Besides, in assay [3], the “fraction of imaged embryos annotated” value is 0.75. Also, the “pronephric angle neck segment” value in assay [4] is 0.981 ± 0.016.
Consider `CN1CCN(C(=O)OC2c3nccnc3C(=O)N2c2ccc(Cl)cn2)CC1` (centres undefined) [Zopiclone], for which the glomerular separation in assay [1] is 1.06 ± 0.41. For the same compound, the glomerular width in assay [2] worked out at 0.93 ± 0.014. The “fraction of imaged embryos annotated” value in assay [3] came out at 1. Further, in assay [4], the “pronephric angle neck segment” value was 0.98709 ± 0.00059.
The compound `CCNCC(O)c1cccc(O)c1` (centres undefined) [Etilefrine hydrochloride] yielded a glomerular separation in assay [1] of 0.79 ± 0.23. The compound also registered a glomerular width in assay [2] of 0.9277 ± 0.0022. For the same compound, the “fraction of imaged embryos annotated” value in assay [3] worked out at 0.833. Besides, the “pronephric angle neck segment” value in assay [4] is 0.951 ± 0.051.
As for `CN1[C@@H]2CC[C@H]1C[C@@H](OC1c3ccccc3CCc3ccccc31)C2` [Deptropine citrate], the glomerular separation in assay [1] turned out to be 0.934 ± 0.35. The compound further had a glomerular width in assay [2] of 0.947 ± 0.035. Besides, the “fraction of imaged embryos annotated” value in assay [3] was found to be 1. Besides, the “pronephric angle neck segment” value in assay [4] was determined as 0.939 ± 0.061.
For `COc1cc2c(c(OC)c1OC)-c1ccc(OC)c(=O)cc1[C@@H](NC(C)=O)CC2` [Colchicine] the same measures were 1.2 ± 0.47, 0.827 ± 0.047, 0.667 and 1.06 ± 0.044.
On the same counts, the results for `Oc1ccc2c3c1O[C@H]1[C@@H](O)CC[C@@]4(O)[C@@H](C2)N(CC2CCC2)CC[C@]314` [Nalbuphine hydrochloride] are 0.874 ± 0.27, 1 ± 0.033, 0.75 and 1.04 ± 0.0056.
In assay [1], `C#C[C@]1(O)CC[C@H]2[C@@H]3CCC4=CC(=O)CC[C@]4(C)[C@H]3CC[C@@]21C` [Ethisterone] gave a glomerular separation of 0.918 ± 0.23. In addition, the glomerular width in assay [2] came to 1.06 ± 0.071. Also, the “fraction of imaged embryos annotated” value in assay [3] stood at 0.909. The “pronephric angle neck segment” value in assay [4] stood at 1.065 ± 0.002.
On the same counts, the results for `C#CCN(C)[C@H](C)Cc1ccccc1` [Selegiline hydrochloride] are 0.996 ± 0.51, 0.969 ± 0.055, 0.75 and 0.98 ± 0.017.
In turn, `C[C@]12CC[C@H](O)C[C@H]1CC[C@@H]1[C@@H]2CC[C@]2(C)[C@@H](C3=CC(=O)OC3)CC[C@]12O` [Digitoxigenin] came in with a glomerular separation in assay [1] of 1.38 ± 0.71. In assay [2], this compound yielded a glomerular width of 1.0869 ± 0.00048. Moreover, the “fraction of imaged embryos annotated” value in assay [3] is 0.667. Further, the “pronephric angle neck segment” value in assay [4] was determined as 1.03 ± 0.066.
With `COc1ccc(CN2CCNCC2)c(OC)c1OC` [Trimetazidine dihydrochloride], the glomerular separation in assay [1] is 0.91 ± 0.3. In assay [2], this compound showed a glomerular width of 0.96 ± 0.014. Also, the “fraction of imaged embryos annotated” value in assay [3] was 0.917. For the same compound, the “pronephric angle neck segment” value in assay [4] came to 0.982 ± 0.044.
In the case of `COc1ccc(CCN2CCC(Nc3nc4ccccc4n3Cc3ccc(F)cc3)CC2)cc1` [Astemizole], the glomerular separation in assay [1] came to 2.83 ± 2.3. Also, the glomerular width in assay [2] is 0.777 ± 0.12. Further, the “fraction of imaged embryos annotated” value in assay [3] came out at 0.333. Also, in assay [4], the “pronephric angle neck segment” value is 1.01 ± 0.022.
As to `O=C(NCNC(=O)NC1C(=O)NC(=O)N1CO)NC1C(=O)NC(=O)N1CO` (centres undefined) [Imidurea], the glomerular separation in assay [1] was found to be 0.876 ± 0.2. The same compound registered a glomerular width in assay [2] of 1.008 ± 0.01. Besides, the “fraction of imaged embryos annotated” value in assay [3] was determined as 0.833. Moreover, the “pronephric angle neck segment” value in assay [4] turned out to be 1.058 ± 0.0052.
In the case of `C[N+](C)(C)CCCCCCCCCC[N+](C)(C)C` [Decamethonium bromide], in assay [1], the glomerular separation amounted to 1.04 ± 0.55. In assay [2], this compound registered a glomerular width of 1.01 ± 0.041. Also, in assay [3], the “fraction of imaged embryos annotated” value was 0.727. Further, the “pronephric angle neck segment” value in assay [4] came out at 1.02 ± 0.021.
For `c1ccc2nc(N3CCNCC3)ccc2c1` [Quipazine dimaleate salt] the same measures were 1.09 ± 0.53, 1.01 ± 0.04, 0.75 and 1.022 ± 0.0046.
